Results as given in PubChem BioAssay (NCATS).
Records with an inconclusive call do not appear. Where a call stands in place of a potency, no number is given. Calls of active or inactive are those of the source. The call rests on the fitted dose curve; in most records, active means well fitted inhibition curve with a large enough effect; inconclusive means small, poorly fitted or top-dose-only effect; inactive means flat fitted curve, though single readings scatter.

What was measured:
Test in all cases: qHTS profiling for inhibitors of Plasmodium falciparum proliferation (AID 504749); further: nearly all actives have a fitted effect of over 60% in size
Settings in all cases: P. falciparum in erythrocytes, SYBR Green DNA, 72 h; series mostly up to 28.7 µM
FAB9 = system: FAB9
In short: (§1)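 Quantitative HTS: compounds pinned into medium, infected erythrocytes added (0.3% parasitemia, 2.5% hematocrit), 72 h culture at 37 C under 5% CO2. Saponin/Triton lysis with SYBR Green I, overnight RT, then fluorescence read.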

GB4 = system: GB4
In short: as §1

HB3 = system: HB3
In short: as §1

ICS = system: ICS
In short: as §1

JCK = system: JCK
In short: as §1

N140 = system: N140
In short: as §1

P93_24 = system: P93_24
In short: as §1

P94_40 = system: P94_40
In short: as §1

PAD = system: PAD
In short: as §1

PC15 = system: PC15
In short: as §1
Potency means the concentration at half of the fitted maximal effect.

Row | SMILES | Potency (FAB9) | Potency (GB4) | Potency (HB3) | Potency (ICS) | Potency (JCK) | Potency (N140) | Potency (P93_24) | Potency (P94_40) | Potency (PAD) | Potency (PC15)
1 | CCCc1ccc(C(=O)O)cc1 | inactive | inactive | inactive | inactive | inactive | inactive | inactive | inactive | inactive | inactive
2 | CCc1ccc(S(=O)(=O)O)cc1 | inactive | inactive | inactive | inactive | inactive | inactive | inactive | inactive | inactive | inactive
3 | CN1c2c(nc(N)[nH]c2=O)NCC1CNc1ccc(C(=O)NC(CCC(=O)O)C(=O)O)cc1 (stereo not given) | inactive | inactive | inactive | inactive | inactive | inactive | inactive | inactive | inactive | inactive
4 | Cc1ncc(C[n+]2csc(CCOP(=O)(O)O)c2C)c(N)n1 | inactive | inactive | inactive | inactive | inactive | inactive | inactive | inactive | inactive | inactive
5 | NC(=O)Oc1ccc(Cc2ccccc2)cc1 | inactive | inactive | inactive | inactive | inactive | inactive | inactive | inactive | inactive | inactive
6 | FC(F)(F)COCC(F)(F)F | inactive | inactive | inactive | inactive | inactive | inactive | inactive | inactive | inactive | inactive
7 | CC(=O)Nc1ccc(OC(C)=O)cc1 | inactive | inactive | inactive | inactive | inactive | inactive | inactive | inactive | inactive | inactive
8 | c1ccc(-n2cnnn2)cc1 | inactive | inactive | inactive | inactive | inactive | inactive | inactive | inactive | inactive | inactive
9 | CCCCC(CC)CCC(CC(C)C)OS(=O)(=O)O (stereo not given) | inactive | inactive | inactive | inactive | inactive | inactive | inactive | inactive | inactive | inactive
10 | O=C(O)[C@H]1C(=CCO)O[C@H]2CC(=O)N12 | inactive | inactive | inactive | inactive | inactive | inactive | inactive | inactive | inactive | inactive
11 | COC(=O)c1ccccc1O | inactive | inactive | inactive | inactive | inactive | inactive | inactive | inactive | inactive | inactive
12 | CC(C)CCC[C@@H](C)[C@H]1CC[C@H]2[C@@H]3CC[C@@H]4C[C@H](O)CC[C@]4(C)[C@H]3CC[C@]12C | inactive | inactive | inactive | inactive | inactive | inactive | inactive | inactive | inactive | inactive
13 | CCOc1ccc(NC(=S)Nc2ccc(OCC)cc2)cc1 | inactive | inactive | inactive | inactive | inactive | inactive | inactive | inactive | inactive | inactive
14 | Cc1ccccn1 | inactive | inactive | inactive | inactive | inactive | inactive | inactive | inactive | inactive | inactive
15 | C[Si](C)(C)O[Si](C)(C)C | inactive | inactive | inactive | inactive | inactive | inactive | inactive | inactive | inactive | inactive
16 | O=C1c2ccccc2C(=O)C1c1ccc(F)cc1 | inactive | inactive | inactive | inactive | inactive | inactive | inactive | inactive | inactive | inactive
17 | O=C(O)CCCC/C=C(\c1ccccc1)c1cccnc1 | inactive | inactive | inactive | inactive | inactive | inactive | inactive | inactive | inactive | inactive
18 | Nc1ncnc2c1ncn2CCOCP(=O)(O)O | inactive | inactive | inactive | inactive | inactive | inactive | inactive | inactive | inactive | inactive
19 | [O]=[Bi][O][Bi]=[O] | inactive | inactive | inactive | inactive | inactive | inactive | inactive | inactive | inactive | inactive
20 | CN=C1C=CC(=C(c2ccc(N(C)C)cc2)c2ccc(N(C)C)cc2)C=C1 | 1120 nM (active) | 675 nM (active) | 1000 nM (active) | 398 nM (active) | 2510 nM (active) | 708 nM (active) | 891 nM (active) | 1000 nM (active) | 1000 nM (active) | 1000 nM (active)
21 | CCOC(C)OCC | inactive | inactive | inactive | inactive | inactive | inactive | inactive | inactive | inactive | inactive
22 | CN1C(=O)C[C@@H](C(=O)N[C@@H](Cc2cnc[nH]2)C(=O)N2CCC[C@H]2C(N)=O)NC1=O | inactive | inactive | inactive | inactive | inactive | inactive | inactive | inactive | inactive | inactive
23 | CC/C(=C(/CC)c1ccc(OP(=O)(O)O)cc1)c1ccc(OP(=O)(O)O)cc1 | inactive | inactive | inactive | inactive | inactive | inactive | inactive | inactive | inactive | inactive

Row | SMILES | Potency (FAB9) | Potency (GB4) | Potency (HB3) | Potency (ICS) | Potency (JCK) | Potency (N140) | Potency (P93_24) | Potency (P94_40) | Potency (PAD) | Potency (PC15)
24 | CC(CC=O)CCCC(C)(C)O (stereo not given) | inactive | inactive | inactive | inactive | inactive | inactive | inactive | inactive | inactive | inactive
25 | Cc1c(Cl)cccc1Nc1ncccc1C(=O)O | inactive | inactive | inactive | inactive | inactive | inactive | inactive | inactive | inactive | inactive
26 | O=C(O)COc1ccccc1/C=N/NC(=O)c1ccncc1 | inactive | inactive | inactive | inactive | inactive | inactive | inactive | inactive | inactive | inactive
27 | OB(O)O | inactive | inactive | inactive | inactive | inactive | inactive | inactive | inactive | inactive | inactive
28 | NCC(O)CC(=O)O (stereo not given) | inactive | inactive | inactive | inactive | inactive | inactive | inactive | inactive | inactive | inactive
29 | N=C(N)n1cccn1 | inactive | inactive | inactive | inactive | inactive | inactive | inactive | inactive | inactive | inactive
30 | CC1=C(/C=C/C(C)=C/C=C/C(C)=C/C(=O)Oc2c(C)c(C)c3c(c2C)CC[C@@](C)(CCC[C@H](C)CCC[C@H](C)CCCC(C)C)O3)C(C)(C)CCC1 | inactive | inactive | inactive | inactive | inactive | inactive | inactive | inactive | inactive | inactive
31 | OC[C@H]1O[C@@](CO)(O[C@H]2O[C@H](CO)[C@@H](O)[C@H](O)[C@H]2O)[C@@H](O)[C@@H]1O | inactive | inactive | inactive | inactive | inactive | inactive | inactive | inactive | inactive | inactive
32 | Cc1cc2nc3c(=O)[nH]c(=O)nc-3n(C[C@H](O)[C@H](O)[C@H](O)COP(=O)(O)OP(=O)(O)OC[C@H]3O[C@@H](n4cnc5c(N)ncnc54)[C@H](O)[C@@H]3O)c2cc1C | inactive | inactive | inactive | inactive | inactive | inactive | inactive | inactive | inactive | inactive
33 | Cc1cccc(C)c1NC(=O)NC1=CCCN1C | inactive | inactive | inactive | inactive | inactive | inactive | inactive | inactive | inactive | inactive
34 | CC(C)(CO)[C@@H](O)C(=O)NCCC(=O)NCCSSCCNC(=O)CCNC(=O)[C@H](O)C(C)(C)CO | inactive | inactive | inactive | inactive | inactive | inactive | inactive | inactive | inactive | inactive
35 | O=C1c2ccccc2C(=O)c2c1ccc(O)c2O | inactive | inactive | inactive | inactive | inactive | inactive | inactive | inactive | inactive | inactive
36 | O=c1[nH]c(=O)n([C@H]2C[C@H](O)[C@@H](CO)O2)cc1/C=C/Br | inactive | inactive | inactive | inactive | inactive | inactive | inactive | inactive | inactive | inactive
37 | OC[C@H]1O[C@@H]2O[C@H]3[C@H](O)[C@@H](O)[C@@H](O[C@H]4[C@H](O)[C@@H](O)[C@@H](O[C@H]5[C@H](O)[C@@H](O)[C@@H](O[C@H]6[C@H](O)[C@@H](O)[C@@H](O[C@H]7[C@H](O)[C@@H](O)[C@@H](O[C@H]1[C@H](O)[C@H]2O)O[C@@H]7CO)O[C@@H]6CO)O[C@@H]5CO)O[C@@H]4CO)O[C@@H]3CO | inactive | inactive | inactive | inactive | inactive | inactive | inactive | inactive | inactive | inactive
38 | c1ccc2ccccc2c1 | inactive | inactive | inactive | inactive | inactive | inactive | inactive | inactive | inactive | inactive
39 | CC(O)CN(C)C (stereo not given) | inactive | inactive | inactive | inactive | inactive | inactive | inactive | inactive | inactive | inactive
40 | CCCCC | inactive | inactive | inactive | inactive | inactive | inactive | inactive | inactive | inactive | inactive
41 | CC12CCC(C[N+](C)(CCC[N+](C)(C)C)C1)C2(C)C (stereo not given) | inactive | inactive | inactive | inactive | inactive | inactive | inactive | inactive | inactive | inactive
42 | CC(C)(C)CC(C)(C)c1cc(Cc2cc(C(C)(C)CC(C)(C)C)cc(-n3nc4ccccc4n3)c2O)c(O)c(-n2nc3ccccc3n2)c1 | inactive | inactive | inactive | inactive | inactive | inactive | inactive | inactive | inactive | inactive
43 | C=CCN1CCCC1CNC(=O)c1cc(S(N)(=O)=O)cc(OC)c1OC (stereo not given) | inactive | inactive | inactive | inactive | inactive | inactive | inactive | inactive | inactive | inactive
44 | FC(F)OC(Cl)C(F)(F)F (stereo not given) | inactive | inactive | inactive | inactive | inactive | inactive | inactive | inactive | inactive | inactive
45 | OC1OC[C@@H](O)[C@H](O)[C@@H]1O (stereo not given in full) | inactive | inactive | inactive | inactive | inactive | inactive | inactive | inactive | inactive | inactive
